# Compounds with a hit are over-represented: about 5.4% of the library has one in this group of screens.
# Exocytosis inh: LAMP-1 surface exposure blockers, TALL-104 cells – cell-based, flow cytometry, MLPCN library, primary screen | 360,000 tested, 0.66% active | inhibition, % at 10 µM | AID 651702, 2012 | TALL-104 LAMP-1 surface exposure; cells stimulated with thapsigargin and PMA;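 active = inhibition above about 55%, limit read from the data; inconclusive = no clear call, values can overlap the other calls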
# MIN6 prolif: inducers of MIN6 beta-cell proliferation, primary screen, ATP luminescence, uHTS; MIN6 cells proliferation, ATPlite luminescence, 48 h; cells starved in 0.2% serum; 100% = growth in 10% serum; proliferation, % at 10 µM; 330,000 tested, 0.29% active;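 active = compounds whose signal lies at least 3.5 SD above the mean of all wells on their plate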;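 note: 0% = DMSO-treated cells in low-serum medium and 100% = 10% serum control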
# ALR inh: inhibitors of human ALR sulfhydryl oxidase, primary screen, biochemical, H2O2 detection, HRP-luminol luminescence, single point | FAD-linked sulfhydryl oxidase ALR (Homo sapiens), P55789 | purified ALR, DTT oxidation | inhibition, % (no concentration beside the values) | 290,000 tested, 3.8% active;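 active = mean replicate inhibition above about 79%, with every replicate also reaching it, limit read from the data; inconclusive = only one of the two criteria met; inactive = mean below limit and not every replicate reaching it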
# Target sequence (P55789 whole entry, looked up): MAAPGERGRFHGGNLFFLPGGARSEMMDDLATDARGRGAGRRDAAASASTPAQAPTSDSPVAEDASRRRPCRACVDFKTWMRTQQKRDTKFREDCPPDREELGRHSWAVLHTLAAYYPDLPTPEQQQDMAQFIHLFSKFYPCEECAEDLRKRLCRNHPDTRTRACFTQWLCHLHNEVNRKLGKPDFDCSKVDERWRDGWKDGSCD
# M18AAP inhibitor: PfM18AAP inhibitors, malaria aminopeptidase, primary screen, biochemical, QFRET, recombinant enzyme; M18 aspartyl aminopeptidase (Plasmodium falciparum 3D7); 290,000 tested, 1.2% active; H-Glu-NHMec fluorogenic cleavage; AID 1822, 2009; inhibition, % at 7.35 µM;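 active = inhibition above the campaign mean inhibition over all tested compounds plus 3 SD, cut at about 28% in these data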;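 note: 0% = plate median of test compound wells and 100% = 2 mM ZnCl2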
# JMJD2C inh: inhibitors of GASC-1 histone demethylase, primary screen, biochemical, fluorescence, DELFIA europium | AID 2099, 2009 | inhibition, % at 2.35 µM | 330,000 tested, 0.069% active | GST-JMJD2C(1-420) H3K9me3 demethylation | Lysine-specific demethylase 4C (Homo sapiens), Q9H3R0;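 active = more than half of a compound's replicate wells show inhibition beyond 50%, single wells judged on their own value; inconclusive = some, but no more than half, of replicates pass 50% inhibition; inactive = no replicate passes 50% inhibition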;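 note: signal counts dimethyl H3K9 product captured on neutravidin plate; 0% = median of DMSO wells and 100% = 0.3 times that DMSO median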
# Target sequence (Q9H3R0 1-420 limits assumed): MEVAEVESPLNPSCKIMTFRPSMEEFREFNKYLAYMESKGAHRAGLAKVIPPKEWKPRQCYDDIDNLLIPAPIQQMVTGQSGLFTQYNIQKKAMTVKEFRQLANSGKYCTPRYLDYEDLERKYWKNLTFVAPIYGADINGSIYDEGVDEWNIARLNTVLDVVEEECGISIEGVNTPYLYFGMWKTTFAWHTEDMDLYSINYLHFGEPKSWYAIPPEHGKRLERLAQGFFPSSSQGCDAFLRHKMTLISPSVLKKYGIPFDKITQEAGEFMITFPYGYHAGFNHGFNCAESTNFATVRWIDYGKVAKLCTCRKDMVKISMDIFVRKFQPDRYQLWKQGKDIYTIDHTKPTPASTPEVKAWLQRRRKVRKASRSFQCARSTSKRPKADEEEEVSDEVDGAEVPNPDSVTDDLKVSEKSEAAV
# SMARCA2 activ: SMARCA2 (BRM) function activators, primary screen, cell-based, luminescence, high throughput; MG213 cells, MMTV-luciferase reporter, dexamethasone, overnight; AID 652017, 2013; activation, % at 9.1 µM; 370,000 tested, 1% active; in the data active = activation above about 7.8%;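 note: 0% = vehicle wells and 100% = reference activator wells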
# Numbers without * were called inactive; ? = inconclusive; / = no result given.
SMILES,Exocytosis inh,MIN6 prolif,ALR inh,M18AAP inhibitor,JMJD2C inh,SMARCA2 activ
COC(=O)C1CN(Cc2ccc(Cl)cc2)CCS(=O)(=O)N1Cc1cn(Cc2ccc(OC)cc2)nn1 (configuration not stated),/,/,/,/,/,3
CC(C)NC(=O)/C(C#N)=C\c1ccc(N(C)C)o1,0,4,97*,10,-8,3
COc1ccc(C2C(C(=O)N3CCCCC3C)CC(=O)N2c2ccc(OC)cc2)cc1 (configuration not stated),/,/,/,/,/,0
CC(C)c1ccc(C2c3[nH]c4ccccc4c3C[C@H]3C(=O)N(c4ccccc4C(=O)N4CCC[C@H]4C(=O)O)C(=O)N23)cc1 (some centres not stated),2,2,98*,5,3,2
CCCCc1c(-c2ccccc2OC)ncn1Cc1ccccc1Cl,/,/,/,/,/,-6
CCc1ccc(N2C(=O)C[C@@](C#N)(C(=O)OC)[C@H]2c2ccccc2)cc1,/,/,/,/,/,-2
CSCCCNC(=O)Cn1nc(Cc2ccncc2)c2ccccc2c1=O,/,/,/,/,/,-1
Cc1ccc(C2CC(=O)N3CN(Cc4ccco4)CSC3=C2C#N)cc1 (configuration not stated),0,-2,-11,31*,10,-2
O=C(NCC(c1cccnc1)N1CCN(c2ccccc2)CC1)OCc1ccccc1 (configuration not stated),11,0,76*,4,-11,0
Cc1ccc(C(=O)N2CCCC(Nc3cccc(F)c3)C2)cc1N1CCNC1=O (configuration not stated),0,1,36,-4,-16,-1
O=C(CSc1nc2ccccc2o1)Nc1nc2ccc(Br)cc2s1,1,-3,98*,-1,13,1
CCOC(=O)C1CCN(S(=O)(=O)c2cccc(-c3cn4cc(Cl)ccc4n3)c2)CC1,-5,-6,99*,8,41,-1
CCn1c(-c2cccnc2)n[nH]c1=S,2,0,44,8,-2,-1
CCOC(=O)[C@]12CCCCC/C=C\1N(CCc1ccc(Cl)cc1)C(=O)[C@H]2CC(=O)NCc1ccc(C)o1,/,/,/,/,/,1
COc1cc(OC)nc(-n2ncc(Br)c(Br)c2=O)n1,0,/,92*,-4,7,-10
CCOc1ccc(C(=O)NC(=S)N(Cc2ccccc2)Cc2ccccc2)cc1,-2,/,-24,1,4,-5
Cc1ccccc1NC(=O)C(NC1CCCCC1)C(C)C (configuration not stated),-2,-4,99*,-2,-4,1
N#C/C(=C/c1ccc(N2CCOCC2)o1)c1ccc(Br)cc1,67*,-7,92*,1,-20,3
CCOC(=O)c1cnc(Nc2nc3ccccc3o2)nc1CN1CCN(C)CC1,4,/,/,61*,/,4
O=C(Oc1ccccc1C(=O)Nc1ccccc1)c1ccc(Br)c([N+](=O)[O-])c1,3,-6,97*,-1,-2,2
CCn1c(=O)c2cc(C(=O)NCCN3CCOCC3)sc2c2ccccc21,1,4,94*,12,5,-1
CN1CCc2c(sc3nc(SCC(=O)N4CCOCC4)n(-c4ccc(Cl)cc4)c(=O)c23)C1,0,-6,98*,20,1,-2
CC1CCN(C(=O)COC(=O)c2ccc(Cl)nc2)CC1,-4,0,1,/,-2,0
COc1ccc(NC(=O)CSc2nccn2C)cc1S(N)(=O)=O,-9,1,99*,4,-27,3
Cc1ccc(S(=O)(=O)N2CCCC(C(=O)Nc3c(C)n(C)n(-c4ccccc4)c3=O)C2)cc1C (configuration not stated),/,/,/,/,/,6
SMILES,Exocytosis inh,MIN6 prolif,ALR inh,M18AAP inhibitor,JMJD2C inh,SMARCA2 activ
CCOc1cc(C2C(C(=O)c3ccccc3)=C(C(=O)OC)Nc3nnnn32)ccc1O (configuration not stated),-7,-3,17,18,-13,2
COc1ccc(C(=O)O)cc1S(=O)(=O)Nc1ccc(C)cc1,-3,-2,/,-2,-4,-1
COC(=O)[C@]12C[C@H](CC(=O)NCCc3ccccc3OC)C(=O)N(Cc3ccc4c(c3)OCO4)C1=C[C@H](COCc1ccccc1)O[C@@H]2C,/,/,/,/,/,0
CCCCNC(=O)C1(C(=O)c2ccc(OC)cc2)CC(C(=O)OCC)=NO1 (configuration not stated),/,/,/,/,/,1
COc1cccc(N=Nc2c(N)[nH][nH]c2=O)c1,2,-2,/,13,-3,2
COC(=O)[C@]12C[C@H](CC(=O)NCc3ccccc3)C(=O)N(Cc3ccc(Cl)cc3Cl)C1=C[C@H](C(C)(C)C)O[C@@H]2C,/,/,/,/,/,-5
CN=Cc1nc(-c2ccccc2)oc1O,-1,-2,1,0,12,6
C[C@H](O)[C@@H]1CN2CCc3c([nH]c4c(-c5ccc6c(c5)OCO6)cccc34)[C@@H]2C[C@@H]1N(C)C(=O)NC1CCCCC1,/,/,/,/,/,-1
COc1ccc(C(=O)OCCCN(C)C2CN(Cc3cn(Cc4cccc(F)c4)nn3)S(=O)(=O)C2)cc1OC (configuration not stated),/,/,/,/,/,0
COC(=O)c1c(SCc2cccc3ccccc23)nc(=O)[nH]c1C,5,0,99*,-1,8,-2
N#C/C(=C\c1cc2ccccc2nc1N1CCCCC1)C(N)=O,-2,/,93*,8,-3,0
CCN(CC)c1ccc(NC2=C(Cl)C(=O)c3ccccc3C2=O)cc1,67*,/,18,-9,2,/
O=C(NCC1CC1)C1Cc2c(-c3ccc4c(c3)OCO4)ccnc2O1 (configuration not stated),4,/,/,/,/,0
CCN(CC)C(=O)CSc1nc(O)c(Cc2ccccc2)c(=O)n1-c1ccccc1,-2,-1,43,-6,-6,8
Cc1c(C(=O)O)c2cc(O)ccc2n1-c1ccccc1,-5,-2,80*,-6,4,-1
COC(=O)[C@]12C[C@H](CC(=O)NCCc3ccccc3OC)C(=O)N(Cc3ccc(Cl)cc3Cl)C1=C[C@H](C1CCCC1)O[C@@H]2C,/,/,/,/,/,-2
CCOC(=O)c1c(N)sc(C(=O)N2CCCCCC2)c1C,0,-1,83*,11,-2,0
Cc1cccc(N=Nc2c(N)n[nH]c2N)c1,2,0,93*,13,16,-1
O=S(=O)(Nc1ccc(S(=O)(=O)Nc2ccccc2)cc1)c1ccccc1,-3,-2,/,4,-9,0
C(/C=C\c1ccco1)=NN1CCN(Cc2cccc3ccccc23)CC1,/,/,/,/,/,-4
Clc1ccc(CSc2nc3ccncc3[nH]2)cc1,5,-7,90*,8,9,4
CC(C)CNC(=O)c1nc(-c2ccccc2)n(-c2ccccc2)n1,-2,-2,3,-4,0,-1
CN(C)c1ccc(N=Cc2ccco2)cc1,9,-4,94*,14,11,/
CCCNC(=O)c1cc2c(c(-c3cccc(-c4ccccc4F)c3)n1)[C@@H](CCO)N(C(=O)CC1CC1)C2,-3,/,/,/,/,0
CCN(CC)CC(=O)NN=C(c1ccccc1)c1ccccc1,-4,1,3,2,6,4
CN(CC(=O)Nc1cccc(F)c1)C(=O)CCc1nc2sc3c(c2c(=O)[nH]1)CCCC3,6,-2,91*,/,7,4

# Screening results as filed in PubChem.
